For 20 compounds, outcome results are on record in PubChem BioAssay AID1347155 (National Center for Advancing Translational Sciences (NCATS), 2019).

Inconclusive results are not listed. Calls of active or inactive are those of the source. Calls follow the shape of the dose curve; as a rule, active = well fitted inhibition curve with a large enough effect; inconclusive = small, poorly fitted or top-dose-only effect; inactive = no such curve, though single readings can be large or run the other way.

The assay concerns Zika virus NS2B-NS3 protease (linked). Description: Optimization screen NINDS Rhodamine qHTS for Zika virus inhibitors: Linked NS2B-NS3 protease assay. As to conditions: fluorogenic rhodamine substrate; series mostly up to 105 µM. From the text: Avindra Nath, Ph.D., National Institute of Neurological Disorders and Stroke (NINDS), Bethesda, MD
Radhakrishnan Padmanabhan, Ph.D., Georgetown University (GU), Washington D.C.
Zika Virus causes congenital defects, including microcephaly and is associated with Guillain-Barre syndrome, eningoencephalitis and myelitis in infected adult. […] Using a target-based approach, we hope to establish a screening paradigm to uncover novel, cell-active NS2B-NS3 protease (Zika Virus) specific inhibitors from NCATS' collection of small molecules using qHTS.
Four assay panel was created to identify potential Zika Virus inhibitors. Namely, (1) GU unlinked NS2B-NS3 AMC tagged protease qHTS, (2) GU unlinked NS2B-NS3 Rhodamine tagged protease qHTS, (3) NINDS linked NS2B-NS3 AMC tagged protease qHTS, (4) NINDS linked NS2B-NS3 Rhodamine tagged protease qHTS. Active compounds were re-acquired and re-screened to confirm inhibition. Inhibitors were further screened against various confirmatory and counterscreens in dose response format.
Early Translation Branch (ETB)
National Center for Advancing Translational Sciences (NCATS), Rockville, MD
National Institute of Health (NIH), Bethesda, Maryland
For the linked assay, Nath lab (NINDS) provided the purified linked NS2B-NS3 protease which is consists of hydrophilic domain of NS2B linked to the NS3 protease domain by a flexible (-GGGGSGGGG-) linker. Control compound aprotinin is obtained from Thermo Scientific (#78432; Waltham, Massachusetts). Rhodamine110 substrate ([N-Cbz]-Nle-Lys-Arg-Arg-Rhod110-Arg-Arg-Lys-Nle-[N-Cbz]) was purchased from either Genscript or Bachem.
1536-well Protease (Rhodamine110 Substrate) Assay:
Briefly, 3 microL of enzyme (25 nM final concentration), in assay buffer (10 mM Tris-HCl pH 8.0 with 0.01% Tween 20) were dispensed into a 1,536-well solid-bottom black plate (Greiner Bio One, Monroe, NC). Twenty-three nL of compounds (final concentration range 7.28 nM to 114 microM) or control Aprotinin (final concentration range 3.47 nM to 114 microM) were transferred via Wako Pin-tool (Wako Automation, Richmond, VA). Samples were incubated (room temperature, protected from light) for 15 minutes followed by a 1 microL Rhodamine110 substrate addition (1.5 microM final concentration). Plates were then immediately read on a ViewLux High-throughput CCD imager (PerkinElmer, Waltham, MA) equipped with FITC fluorescence optics (480(20) nm excitation, 540(25) nm emission), then incubated (room temperature, protected from light) for 15 minutes (~15% conversion). The change in fluorescence intensity over the 15-minute reaction period was normalized against no-inhibitor and no-enzyme controls and the resulting percent inhibition data were fitted to a 4-parameter Hill equation. Aprotinin was used as intraplate control.
In the case of `C[C@@H]1O[C@@H](O[C@H]2C[C@@H](O)[C@]3(CO)C4C(CC[C@]3(O)C2)[C@@]2(O)CC[C@H](C3=CC(=O)OC3)[C@@]2(C)C[C@H]4O)[C@H](O)[C@H](O)[C@H]1O` (stereo not given in full), the result was inactive.

For `C=CCN1CCC2(C)c3cc(O)ccc3C[C@H]1[C@H]2C`, the compound was classed as inactive.

For `C[C@H]1O[C@@H](O[C@H]2[C@@H](O)C[C@@H](O[C@H]3[C@@H](O)C[C@H](O[C@H]4CC[C@@]5(C)[C@H](CC[C@@H]6[C@@H]5CC[C@]5(C)[C@@H](C7=CC(=O)OC7)CC[C@]65O)C4)O[C@@H]3C)O[C@@H]2C)C[C@H](O)[C@@H]1O`, the compound was classed as inactive.

Turning to `C[C@@H]1[C@@H]2Cc3ccc(O)cc3[C@@]1(C)CCN2CCc1ccccc1`, the outcome was inactive.

In the case of `C[C@@H]1O[C@@H](O[C@H]2C[C@@H](O)[C@]3(CO)[C@H]4[C@H](O)C[C@]5(C)[C@@H](C6=CC(=O)OC6)CC[C@]5(O)[C@@H]4CC[C@]3(O)C2)[C@H](O)[C@H](O)[C@H]1O`, the outcome was inactive.

On to `CO[C@H]1[C@@H](O)CC(OC2[C@@H](O)CC(OC3[C@@H](O)C[C@H](OC4CC[C@@]5(C)C(CCC6C5CC(O)[C@]5(C)[C@H](C7=CC(=O)OC7)CCC65O)C4)O[C@@H]3C)O[C@@H]2C)O[C@@H]1C` (stereo not given in full), for which the outcome was inactive.

Consider `C=CCN1CCC2(C)c3cc(O)ccc3CC1C2C` (stereo not given), for which the outcome was inactive.

As for `C[C@@H]1[C@@H]2Cc3ccc(O)cc3[C@@]1(C)CCN2CC1CC1`, the result was inactive.

On to `C[C@H]1O[C@@H](O[C@H]2[C@@H](O)C[C@H](O[C@H]3[C@@H](O)C[C@H](O[C@H]4CC[C@@]5(C)[C@H](CC[C@@H]6[C@@H]5CC[C@]5(C)[C@@H](C7=CC(=O)OC7)CC[C@]65O)C4)O[C@@H]3C)O[C@@H]2C)C[C@H](O)[C@@H]1O`, for which the compound was classed as inactive.

With `CC1O[C@@H](O[C@@H]2C(O)C[C@H](O[C@@H]3C(O)C[C@@H](OC4CC[C@@]5(C)C6CC[C@]7(C)C(C8=CC(=O)OC8)CC[C@@]7(O)C6CC[C@@H]5C4)OC3C)OC2C)CC(O)[C@H]1O` (stereo not given in full), the result was inactive.

As to `CN1CC[C@@]23CCCCC2C1Cc1ccc(O)cc13` (stereo not given in full), the result was inactive.

As to `CC(C)=CCN1CC[C@@]2(C)c3cc(O)ccc3C[C@@H]1[C@@H]2C`, the outcome was inactive.

Turning to `CC(C)OC(=O)Nc1ccccc1`, the outcome was inactive.

Turning to `C=CCN1CC[C@]23CCCCC2[C@H]1Cc1ccc(O)cc13` (stereo not given in full), the call was inactive.

Take `Cc1ccc2c(c1)[C@]13CCCC[C@@H]1[C@H](C2)N(C)CC3`: the result was inactive.

As to `COC1C(O)C(C)O[C@@H](OC2CC[C@@]3(C)C4CC[C@]5(C)C(C6=CC(=O)OC6)CC[C@@]5(O)C4CC[C@@H]3C2)C1O` (stereo not given in full), the compound was classed as inactive.

For `CC1OC(O[C@H]2C[C@@H](O)[C@]3(CO)[C@H]4[C@H](O)C[C@]5(C)[C@@H](C6=CC(=O)OC6)CC[C@]5(O)[C@@H]4CC[C@]3(O)C2)C(O)C(O)C1O` (stereo not given in full), the outcome was inactive.

Turning to `C[C@H]1O[C@@H](O[C@H]2[C@@H](O)C[C@H](O[C@H]3[C@@H](O)C[C@H](O[C@H]4CC[C@]5(C)C6CC[C@]7(C)[C@@H](C8=CC(=O)OC8)CC[C@]7(O)C6CC[C@@H]5C4)O[C@@H]3C)O[C@@H]2C)C[C@H](O)[C@@H]1O` (stereo not given in full), the call was inactive.

With `CN1CC[C@@]23CCCC[C@@H]2[C@@H]1Cc1ccc(O)cc13`, the compound was classed as inactive.

With `CC[C@H](C)[C@H]1O[C@]2(C=C[C@@H]1C)C[C@@H]1C[C@@H](C/C=C(\C)[C@@H](O[C@H]3C[C@H](OC)[C@@H](O[C@H]4C[C@H](OC)[C@@H](O)[C@H](C)O4)[C@H](C)O3)[C@@H](C)/C=C/C=C3\CO[C@@H]4[C@H](O)C(C)=C[C@@H](C(=O)O1)[C@]34O)O2`, the outcome was inactive.
